The source of these data is PubChem BioAssay (Tox21).

Assay [1] is described as follows: qHTS assay to identify small molecule antagonists of the estrogen related receptor (ERR) signaling pathway from Tox21 library - cell viability counter screen (AID 1224834). Also: nearly all actives have a fitted effect of over 30% in size. Also: potency is read from the fitted curve at half-maximal effect. The method, boiled down: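 ERR cells, 2,000/well; 6 h settle at 37 C/5% CO2; pin-tool compound transfer in DMSO; 17.5 h at 37 C; CellTiter-Fluor, 30 min; fluorescence intensity.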
A general note: In qHTS, concentration-response curves come from the screen itself.

Assay [2] addresses Luciferin 4-monooxygenase (Photinus pyralis) (UniProt P08659). Briefly: qHTS assay to identify small molecule inhibitors of firefly luciferase (AID 1224835). Also: nearly all actives have a fitted effect of over 25% in size. Also: potency is read from the fitted curve at half-maximal effect. The method, boiled down:
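Inhibition of purified Photinus luciferase is measured by luminescence. Substrate levels (D-luciferin, ATP) sit at their KM values. Each compound is tested in a concentration series.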

A short description of assay [3]: qHTS assay to identify small molecule agonists of the constitutive androstane receptor (CAR) signaling pathway - cell viability counter screen (AID 1224836). Also: nearly all actives have a fitted effect of over 45% in size. Also: potency is read from the fitted curve at half-maximal effect. Put shortly:
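Cell viability multiplexed with the CAR agonist screen: CellTiter-Fluor fluorescence after 23 hr at 37 C. HepG2-CYP2B6-hCAR cells got compounds at 15 concentrations with PK11195 at 0.75 uM final.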

Assay [4] in a line: qHTS assay to identify small molecule antagonists of the constitutive androstane receptor (CAR) signaling pathway - cell viability counter screen (AID 1224837). Also: nearly all actives have a fitted effect of over 45% in size. Also: potency is read from the fitted curve at half-maximal effect. Put shortly: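 Viability was measured with CellTiter-Fluor in a HepG2 line carrying stably transfected hCAR and a CYP2B6-2.2kb construct. Cells were exposed for 23 hr at 37 C to 15 compound concentrations with 50 nM CITCO as agonist.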

Assay [5] addresses Nuclear receptor subfamily 1 group I member 3 (Homo sapiens) (UniProt Q14994). Briefly: qHTS assay to identify small molecule antagonists of the constitutive androstane receptor (CAR) signaling pathway (AID 1224838).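 Also: HepG2 cells stably expressing hCAR with CYP2B6 luciferase reporter stimulated by CITCO; nearly all actives have a fitted effect of over 40% in size.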 Also: potency is read from the fitted curve at half-maximal effect. The method, boiled down:
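Antagonist mode used CITCO at a final 50 nM to activate CAR in human hepatoma HepG2 cells carrying stable hCAR and a 2.2 kb CYP2B6 promoter-luciferase construct. Compounds were tested at 15 concentrations over 24 h, with luminescence as the end point.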

Assay [6] has the same target. Briefly: qHTS assay to identify small molecule agonists of the constitutive androstane receptor (CAR) signaling pathway (AID 1224839). Also: nearly all actives have a fitted effect of over 15% in size. The method, boiled down: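 Luminescent ONE-Glo read-out after 24 hr, 37 C exposure of double-stable HepG2-CYP2B6-hCAR reporter cells to a 15-point compound series, in the presence of 0.75 uM PK11195 (final).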
Assay [7] is described as follows: qHTS assay to identify small molecule antagonists of the estrogen related receptor signaling pathway with the pleiotropic PPARgamma coactivator (PGC) from Tox21 10K library - cell viability counter screen (AID 1224840; active = well fitted cell-killing curve with a large enough effect in the repeat runs, not every such curve was filed as active; also: nearly all actives have a fitted effect of over 40% in size; also: potency is read from the fitted curve at half-maximal effect). Put shortly:
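Multiplexed viability counter screen in the PGC/ERR cell line: cells treated with DMSO-dissolved compounds for 17.5 hours at 37 C, then viability measured as CellTiter-Fluor fluorescence.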

Assay [8] in a line: qHTS assay to identify small molecule antagonists of the estrogen related receptor signaling pathway with the pleiotropic PPARgamma coactivator (PGC) from Tox21 10K library (AID 1224841; call rule not given here; also: actives are mostly falling curves and most rising ones were filed inactive; nearly all actives have a fitted effect of over 50% in size; also: potency is read from the fitted curve at half-maximal effect). Put shortly: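 Steps: plate 2,000 PGC/ERR cells per well; incubate 6 h at 37 C with 5% CO2; transfer compounds from DMSO stocks by pin tool; incubate 18 h at 37 C; add One-Glo; measure luminescence 30 min later.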

A short description of assay [9]: qHTS assay to identify small molecule agonists of the estrogen related receptor signaling pathway with the pleiotropic PPARgamma coactivator (PGC) from Tox21 10K library (AID 1224842). Also: nearly all actives have a fitted effect of over 15% in size. Put shortly: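 Luminescence from One-Glo (30 min, room temperature) measured after PGC/ERR cells had 18 h at 37 C with pinned compound (23 nL in DMSO). Cells had been seeded at 2,000 per well and pre-incubated 6 h.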

The nature of assay [10]: qHTS assay to identify small molecule agonists of H2AX (AID 1224845; active = well fitted activation curve with a large enough effect in the signal ratio in the repeat runs, not every such curve was filed as active; the % refers to the signal ratio). Put shortly:
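Phospho-H2AX Ser139 measured by HTRF (ex 320 nm; em 665 and 620 nm) after 24 hr antibody incubation. Compounds, 15 concentrations, 0.76% DMSO, were applied to CHO-K1 cells for 3hr at 37C before lysis.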

Assay [11] is described as follows: qHTS assay to identify small molecule agonists of the hypoxia (HIF-1) signaling pathway (AID 1224846; active = well fitted activation curve with a large enough effect in the signal ratio in the repeat runs, not every such curve was filed as active; the % refers to the signal ratio). The method, boiled down:
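Compounds from the Tox21 10K library, dissolved in DMSO, are tested for induction of a hypoxia response element–controlled beta-lactamase reporter in ME-180 cells. Exposure lasts 17 hrs at 37C after a 5 hr settling period, followed by CCF4-AM FRET substrate.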

The nature of assay [12]: qHTS assay to identify small molecule agonists of H2AX - cell viability counter screen (AID 1224847; calls by dose curve; also: nearly all actives have a fitted effect of over 30% in size; also: potency is read from the fitted curve at half-maximal effect). Put shortly:
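Counter-screen for viability: CellTiter-Glo ATP luminescence read after 3 h compound treatment (15-point titration, 0.76% DMSO final) of CHO-K1 cells at 37C, with 30 min room-temperature reagent incubation.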

The nature of assay [13]: qHTS assay to identify small molecule antagonists of the estrogen related receptor (ERR) signaling pathway from Tox21 library (AID 1224848). Also: nearly all actives have a fitted effect of over 50% in size. Also: potency is read from the fitted curve at half-maximal effect. The method, boiled down:
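ERR cell line, 2,000 cells/well. 6 h settle, then compound (DMSO) added; 18 h at 37 C; ONE-Glo luminescence after 30 min RT.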

The nature of assay [14]: qHTS assay to identify small molecule agonists of the estrogen related receptor (ERR) signaling pathway from Tox21 library (AID 1224849; calls by dose curve; also: nearly all actives have a fitted effect of over 15% in size). The conditions noted are these: ERR reporter cell line, ONE-Glo luciferase, 18 h; at 92.4 µM (top of the series) unless noted. Put shortly: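 Cells carrying the ERR reporter were plated and allowed to settle for 6 h, exposed to library compounds for 18 h at 37 C, then lysed with ONE-Glo and luminescence measured.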

A short description of assay [15]: qHTS RealTime-Glo MT Cell Viability Assay in HepG2 cells - 24 hour (AID 1224867). Also: nearly all actives have a fitted effect of over 50% in size. The method, boiled down:
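qHTS, HepG2, 600 cells/well, RealTime-Glo (NanoLuc + prosubstrate) added with cells; 5 h preincubation; DMSO compound addition; 37 C; luminescence at 0/8/16/24/32/40 h.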

Assay [16] is described as follows: qHTS RealTime-Glo MT Cell Viability Assay in HEK293 cells - 32 hour (AID 1224868). Also: top concentration of the series differs between compounds; nearly all actives have a fitted effect of over 50% in size. Put shortly:
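Assay medium contained NanoLuc luciferase plus cell-permeant prosubstrate, added with HEK293 cells at 600 cells/well. After 5 h at 37 C/5% CO2 compounds were added; plates stayed at 37 C for 40 h with serial luminescence reads.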

The nature of assay [17]: A CellTox Green Cytotoxicity Assay to monitor cytotoxicity in HEK293 cells - 0 hour (AID 1224869). Also: nearly all actives have a fitted effect of over 50% in size. Put shortly: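 Cells (HEK293, 600/well) and dye reagent are dispensed together. After 5 h at 37 C, 23 nL compound is pinned in. Plates stay at 37 C for 40 h with fluorescence read at 0h, 8h, 16h, 24h, 32h and 40h.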
In assay [18] the target is Thyrotropin receptor (Homo sapiens) (UniProt P16473). Briefly: qHTS assay to identify small molecule agonists of the thyroid stimulating hormone receptor (TSHR) signaling pathway (AID 1224843; calls by dose curve; also: nearly all actives have a fitted effect of over 45% in size). Put shortly:
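A cell-based cAMP HTRF format was run in TSHR-transfected HEK293 cells, 800 per well. Treatment: 30 min, room temperature. Detection: 1 h with labelled cAMP and anti-cAMP cryptate. Concentration-response over 15 points, three replicates.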

Assay [19] is described as follows: qHTS assay to identify small molecule agonists of the hypoxia (HIF-1) signaling pathway - cell viability counter screen (AID 1224844; calls by dose curve; also: nearly all actives have a fitted effect of over 50% in size; also: potency is read from the fitted curve at half-maximal effect). The method, boiled down:
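Cytotoxicity was measured in parallel with the HRE-driven beta-lactamase readout: after 17 hrs of compound exposure at 37C, HRE-bla ME-180 cells received CellTiter-Glo and luminescence was recorded 30 min later.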

Assay [20] is described as follows: qHTS assay to identify small molecule agonists of the estrogen related receptor signaling pathway with the pleiotropic PPARgamma coactivator (PGC) (AID 1224823). The method, boiled down:
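Luminescence readout (One-Glo, 30 min RT) from PGC/ERR cell line treated 18 h at 37 C with pin-tool-delivered DMSO compound solutions; cells plated 6 h before dosing. Quantitative HTS format.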

Structures are written as SMILES. Values without a mark were called inactive. Results filed as inconclusive are left out. The source made the active and inactive calls. Unless noted, calls follow the shape of the dose curve; as a rule, active = well fitted curve in the direction sought with a large enough effect in the repeat runs; inconclusive = weak or mixed curves; inactive = no such curve, though single readings can be large; an effect the other way counts as inactive or inconclusive.
% is scaled to controls: 0 for no effect and ±100 for the full control effect.

Chain of Luciferin 4-monooxygenase (Photinus pyralis) (P08659 whole entry, looked up): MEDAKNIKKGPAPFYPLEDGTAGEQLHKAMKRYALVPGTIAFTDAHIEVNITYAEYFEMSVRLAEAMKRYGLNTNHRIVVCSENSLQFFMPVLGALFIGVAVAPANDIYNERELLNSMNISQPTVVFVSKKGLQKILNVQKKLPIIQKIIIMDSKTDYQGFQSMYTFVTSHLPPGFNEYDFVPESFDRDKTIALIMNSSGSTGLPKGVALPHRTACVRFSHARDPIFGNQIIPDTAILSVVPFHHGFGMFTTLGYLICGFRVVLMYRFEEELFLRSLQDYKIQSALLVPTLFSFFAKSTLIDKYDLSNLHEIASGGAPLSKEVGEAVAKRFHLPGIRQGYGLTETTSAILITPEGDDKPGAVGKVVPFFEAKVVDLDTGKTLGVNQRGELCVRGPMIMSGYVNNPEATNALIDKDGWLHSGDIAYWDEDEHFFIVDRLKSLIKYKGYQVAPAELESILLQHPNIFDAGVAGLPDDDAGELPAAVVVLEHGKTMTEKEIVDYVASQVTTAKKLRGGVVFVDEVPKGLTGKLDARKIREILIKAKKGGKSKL
Chain of Thyrotropin receptor (Homo sapiens) (P16473 whole entry, looked up): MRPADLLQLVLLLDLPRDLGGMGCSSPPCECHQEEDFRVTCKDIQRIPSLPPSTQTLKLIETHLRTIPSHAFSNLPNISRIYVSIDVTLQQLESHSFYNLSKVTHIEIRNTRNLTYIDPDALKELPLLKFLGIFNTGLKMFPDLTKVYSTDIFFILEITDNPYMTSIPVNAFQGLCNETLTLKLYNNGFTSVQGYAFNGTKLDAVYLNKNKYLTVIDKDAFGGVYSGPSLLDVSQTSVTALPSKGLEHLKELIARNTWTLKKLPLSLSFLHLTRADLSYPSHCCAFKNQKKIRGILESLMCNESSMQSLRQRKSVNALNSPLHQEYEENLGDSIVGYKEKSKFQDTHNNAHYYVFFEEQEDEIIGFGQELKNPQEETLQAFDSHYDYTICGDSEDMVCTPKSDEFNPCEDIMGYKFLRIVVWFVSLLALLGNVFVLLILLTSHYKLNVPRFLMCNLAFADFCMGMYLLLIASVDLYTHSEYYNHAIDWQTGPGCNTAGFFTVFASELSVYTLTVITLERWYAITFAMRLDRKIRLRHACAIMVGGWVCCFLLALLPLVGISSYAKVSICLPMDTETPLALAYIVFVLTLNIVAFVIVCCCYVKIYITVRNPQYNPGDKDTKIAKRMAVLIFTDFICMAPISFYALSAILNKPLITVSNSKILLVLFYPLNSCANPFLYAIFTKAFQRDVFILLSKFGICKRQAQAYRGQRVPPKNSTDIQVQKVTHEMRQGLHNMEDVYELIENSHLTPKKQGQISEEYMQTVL
Chain of Nuclear receptor subfamily 1 group I member 3 (Homo sapiens) (Q14994 whole entry, looked up): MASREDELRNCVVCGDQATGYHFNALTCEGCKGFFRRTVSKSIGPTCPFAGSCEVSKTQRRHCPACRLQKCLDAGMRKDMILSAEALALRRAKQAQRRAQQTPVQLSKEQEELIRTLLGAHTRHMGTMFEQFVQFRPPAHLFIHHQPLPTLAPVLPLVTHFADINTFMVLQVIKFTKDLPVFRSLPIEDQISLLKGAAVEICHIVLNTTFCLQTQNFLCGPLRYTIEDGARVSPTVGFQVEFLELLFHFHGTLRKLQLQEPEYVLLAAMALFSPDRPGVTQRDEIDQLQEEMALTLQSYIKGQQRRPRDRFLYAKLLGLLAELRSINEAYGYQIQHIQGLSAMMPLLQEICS

Take `CC(C)N=C=NC(C)C`: the Potency result in assay [1], in assay [2], in assay [3], in assay [4], in [5] and in assay [6] was “inactive” each time. Moreover, the Potency entry in assay [7], in assay [8], in assay [9], in assay [10], in assay [12] and in assay [13] was “inactive” throughout. Also, the Potency result in assay [15], in assay [16] and in assay [17] was “inactive” throughout. In addition, the outcome in [11] was inactive. For the same compound, the activity change, positive = activation in assay [14] is 2.53%.
Take `Cc1ccc(Nc2c(F)cccc2Cl)c(CC(=O)O)c1`: the Potency result in assay [1], in assay [2], in assay [3], in assay [4], in assay [5] and in assay [6] was “inactive” in each case. In addition, the Potency result in [7], in [8], in [9], in assay [18], in [19] and in [10] was “inactive” each time. Besides, the Potency entry in assay [12], in assay [13], in assay [15], in [16] and in assay [17] was “inactive” each time. The outcome in [11] was inactive. Moreover, in [14], the activity change, positive = activation was -14.1% [at 42.5 µM].
As for `CN1C(CSCC(F)(F)F)Nc2cc(Cl)c(S(N)(=O)=O)cc2S1(=O)=O` (stereo not drawn), the Potency result in assay [1], in assay [2], in assay [3], in assay [4], in assay [5] and in assay [6] was “inactive” throughout. Moreover, the Potency entry in assay [7], in [9], in [18], in assay [12], in assay [15] and in assay [17] was “inactive” each time. Besides, the call in [11] was inactive. The activity change, positive = activation in assay [14] was -16.7% [at 42.5 µM].
On to `COc1ccc(-c2cc(C(F)F)nn2-c2ccc(S(N)(=O)=O)cc2)cc1F`, for which the Potency entry in assay [1], in [2], in assay [3], in assay [4], in assay [5] and in assay [6] was “inactive” throughout. Also, the Potency result in assay [7], in [8], in [9], in assay [19], in assay [12] and in [15] was “inactive” throughout. Moreover, the Potency entry in assay [17] was “inactive”. In addition, the call in [11] was inactive. Besides, in [14], the activity change, positive = activation was -17.4% [at 42.5 µM].
As for `CC12CC3CC(C)(C1)CC(N)(C3)C2`, the compound was called inactive in assay [20]. The Potency result in assay [1], in [2], in assay [3], in [4], in [5] and in assay [6] was “inactive” each time. Further, the Potency entry in assay [7], in assay [8], in assay [9], in [18], in assay [19] and in assay [12] was “inactive” each time. The Potency entry in assay [13], in assay [15], in assay [16] and in assay [17] was “inactive” in each case. The activity change, positive = activation in [14] is -0.576% [at 42.5 µM].
In the case of `Cc1c(C2(c3cc(Br)c(O)c(Br)c3C)OS(=O)(=O)c3ccccc32)cc(Br)c(O)c1Br`, the Potency is 14.9 µM (active) in assay [1]; 8.67 µM (active) in [2]; 14.9 µM (active) in assay [3]; 18.8 µM (active) in assay [4]; 11.8 µM (active) in assay [5]; 18.8 µM (active) in assay [7]. For the same compound, the Potency was 11.8 µM (active) in [8], 16.9 µM (active) in assay [19], 9.77 µM (active) in [12] and 11.8 µM (active) in assay [13]. For the same compound, the Potency result in assay [6], in [9], in assay [15] and in assay [16] was “inactive” throughout. Besides, the result in [11] was inactive. For the same compound, the activity change, positive = activation in [14] is -68%.
With `COC(=O)C1=C(C)NC(C)=C(C(=O)OC(C)(C)CN(C)CCC(c2ccccc2)c2ccccc2)C1c1cccc([N+](=O)[O-])c1` (stereo not drawn), the result in assay [20] was inactive. In addition, the Potency is 23.7 µM (active) in [1], 16.8 µM (active) in assay [8] and 13.3 µM (active) in assay [13]. In addition, the Potency result in assay [2], in assay [5], in [6], in assay [9], in [18] and in [19] was “inactive” each time. The Potency result in assay [12], in [16] and in assay [17] was “inactive” throughout. The activity change, positive = activation in assay [14] is -45.4% [at 42.5 µM].
